Test results taken from PubChem BioAssay AID624483 (NMMLSC, 2012).
Where “and” joins values, the source holds several entries; their conditions need not be identical. Equal entries are not always repeated. Out of some 360,000 compounds screened, about 11,000 (3.1%) were called active. Not shown: some 2% with an inconclusive outcome. No stated cut-off is given here; in the data, active means fluorescence intensity above about 16000; inconclusive means no clear call, values can overlap the other calls; inactive means below that. Only a selection was taken, and actives are over-represented in it overall. More than one record can exist for a structure, and the calls need not agree.

Experiment: counter-screen for toxin protease inhibitors: compound fluorescence, primary screen, artefact control for toxin protease inhibitor project, biochemical, multiplex microsphere, HTS (AID 624483)
Conditions: compound autofluorescence counterscreen, microsphere flow cytometry; stronger effect = higher value

SMILES	fluorescence intensity
O=C(c1noc2c1CCCC2)N1CCc2ccccc2C1	3010 (inactive)
Cc1nc2nc(C)c(CCC(=O)N3CCN(c4ccccc4)CC3)c(C)n2n1	8430 (inactive)
CCN(CC(=O)NC(=O)NCc1ccccc1)Cc1nc2ccccc2c(=O)[nH]1	4790 (inactive)
O=C(CCc1ccc(S(=O)(=O)N2CCOCC2)cc1)Nc1ccc2ccccc2c1	21400 (active)
COc1c(F)c(F)c(C(=O)O)c(Nc2ccccc2C)c1F	21400 (active)
O=C(Nc1ccc(Cl)cc1)c1csc([C@H]2C[C@H](O)[C@@H](CO)O2)n1	2790 (inactive)
COC(=O)[C@]12CCCCC=C1N(Cc1cccc3ccccc13)C(=O)[C@H](CC(=O)N1CCOCC1)C2	4200 (inactive)
CC1(C(=O)NS(=O)(=O)c2cccc(OC(F)F)c2)CCN1C(=O)C1CC1 (stereo not given)	3660 (inactive)
COc1ccc(S(=O)(=O)N(C)CC(=O)Nc2ccc3c(c2)OCCO3)cc1OC	3400 (inactive)
COc1cccc(CNC(=O)COc2cc(O)c3c(c2)OC(C)(C)CC3=O)c1	5480 (inactive)
C=CCn1c(COc2ccccc2C)nnc1SCC(=O)O	2820 (inactive)
O=C(O)c1ccccc1Cc1ccc(F)c2ccccc12	3460 (inactive)
CCCS(=O)(=O)NC(=O)C1(C)CCN(C(=O)c2sccc2C)C1 (stereo not given)	3570 (inactive)
Cn1c(Nc2ccc(F)cc2)nc2cc(-c3ccsc3)sc2c1=O	3640 (inactive)
COc1cccc(N2CCN(C(=O)Nc3ccc4c(c3)NC(=O)CO4)CC2)c1	19600 (active)
COCCn1c(SCC(=O)c2[nH]c(C)c(C(C)=O)c2C)nc2ccccc2c1=O	3120 (inactive)
CCOc1ccc(CCN2C(=S)N([C@@H](CC(C)C)CN3CCC[C@@H]3CN3C(=S)NC[C@@H]3Cc3ccc(O)cc3)C[C@@H]2CC(C)C)cc1	6060 (inactive)
O=C(CSc1nnc(-c2c[nH]c3ccccc23)o1)c1ccccc1	7930 (inactive)
Cc1ccc(NS(=O)(=O)c2c(C)[nH]c(=O)[nH]c2=O)cc1C	10900 (inactive)
CCOC(=O)N/N=C1\CC(C)S(=O)(=O)c2ccc(Cl)cc21 (stereo not given)	3940 (inactive)
CC(C)C[C@@H]1COc2cc(N3CCC[C@@H]3CO)ccc2S(=O)(=O)N1	6270 (inactive)
Cc1ccccc1C1CC(c2cccs2)=NN1S(C)(=O)=O (stereo not given)	6430 (inactive)
COC(=O)c1sc(NC(=O)c2csc3c2CCCC3)nc1C	19100 (active)
O=C(NC(=S)Nc1ccccc1N1CCCCC1)c1ccc(F)cc1	6710 (inactive)

SMILES	fluorescence intensity
O=C(Nc1ccc2c(c1)OCCO2)C1c2ccccc2OCC(=O)N1Cc1ccccn1 (stereo not given)	5110 (inactive)
Cc1ccc(NS(=O)(=O)c2cc3c(cc2Br)NC(=O)CO3)cc1C	2960 (inactive)
O=C(NCC(O)c1nc2ccccc2[nH]1)c1ccc(Br)cc1 (stereo not given)	5430 (inactive)
COc1ccc(C2CC(c3cccc(OC)c3)=NN2c2ccc(S(N)(=O)=O)cc2)cc1 (stereo not given)	3270 (inactive)
O=C(C(Cl)Cl)N1CCN(c2ccccn2)CC1	2340 (inactive)
COc1ccc(NC(=O)NNC(=O)COc2cc(C)c(Cl)c(C)c2)c(OC)c1	4710 (inactive)
Cc1ccc(NS(=O)(=O)c2ccc(C(C)(C)C)cc2)cn1	3470 (inactive)
Cc1ccc(N(Cc2ccc(C(=O)Nc3ccccc3C(=O)NCc3ccco3)cc2)S(C)(=O)=O)cc1C	25100 (active)
O=C(COc1ncnc2ccccc12)NC(=O)NCc1ccccc1	16500 (active)
CC1(C(=O)NS(=O)(=O)Cc2cccc(Cl)c2)CCN1C(=O)Cc1ccc(Cl)cc1Cl (stereo not given)	3610 (inactive)
Cc1ccccc1N1C(=O)C2ON(c3ccccc3)C(c3ccncc3)C2C1=O (stereo not given)	23600 (active)
Clc1ccc(CSc2nnc([C@@H]3CCCN3)o2)cc1	6580 (inactive)
CC(=O)NCC(=O)N1CCC(n2nccc2NC(=O)CCCc2ccccc2)CC1	6400 (inactive)
O=C(/C=C\NCC(=O)c1ccccc1)c1ccccc1	21800 (active)
CC(=O)c1cccc(NC(=S)N2CCCC2)c1	4420 (inactive)
O=c1ccc(S(=O)(=O)N2CCCC2)cn1Cc1nc(-c2ccccc2)no1	3920 (inactive)
O=C(CCN1C(=O)c2ccccc2C1=O)C1=NN[C@@H]2C(=O)N(c3ccc(F)cc3)C(=O)[C@H]12	2580 (inactive)
CCCCOc1ccc(Cl)cc1CSc1nncn1N	20700 (active)
CCOC(=O)c1cnc(-n2nc(C)cc2C)nc1-n1nc(C)cc1C	16800 (active)
Cc1nc(C(F)(F)F)ccc1C(=O)N1CCC1(C)C(=O)NS(=O)(=O)c1ccccc1Cl (stereo not given)	2880 (inactive)
C/C(COc1ccccc1)=N\NC(=O)c1nnn(-c2nonc2N)c1-c1ccc(C)cc1	2830 (inactive)
COc1ccccc1NC(=O)C1=C(C)Nc2nnnn2C1c1cccc(Br)c1 (stereo not given)	20400 (active)
COc1cccc(OCC(=O)NNC(=O)c2cnccn2)c1	2360 (inactive)
CCOC(=O)c1cc(C)nc(S(C)(=O)=O)c1C#N	6150 (inactive)

SMILES	fluorescence intensity
COc1ccc(OCC(=O)NCCc2ccc(S(N)(=O)=O)cc2)cc1	19600 (active)
CCOc1ccc(NC(=O)CN(C)C(=O)Cc2sc(C)nc2-c2ccc(F)cc2)cc1OCC	8360 (inactive)
COc1cc(NC(=O)C2=CC(c3ccco3)=NS(=O)(=O)N2C)cc(OC)c1OC	4170 (inactive)
CC(=O)c1cc2c(cc1NC(=O)CN1CCCCCC1)OCO2	3760 (inactive)
CCOC(=O)C1CCN(C(=O)/C=C/c2cc(OC)c(OC)c(OC)c2)CC1	2640 (inactive)
COCc1cc(C)nc(SCC(=O)Nc2cccc(C)c2)c1C#N	4220 (inactive)
Nc1ncnc2c1ncn2[C@@H]1O[C@H](C(=O)NS(=O)(=O)c2c(Cl)nc3sccn23)[C@@H](O)[C@H]1O	3980 (inactive)
COc1ccc(-c2ccc(C(=O)NC(C)C)c3occc23)c(C)c1	3110 (inactive)
O=C(N1CCOCC1)N1CCOCC1	21400 (active)
CCOC(=O)C1CCN(Cc2ccc(-c3ccccc3)cc2)CC1	3660 (inactive)
Cc1ccc(NC2=NC(c3ccccc3)n3c(nc(C)cc3=O)N2)cc1 (stereo not given)	3910 (inactive)
O=C(Nc1cc(Br)ccc1F)c1nc[nH]c1C(=O)NCc1ccccc1	4670 (inactive)
COc1cccc(-c2nc3nc(C)cc(C)n3c2NC2CCCCC2)c1	7480 (inactive)
COc1cccc(NC(=O)C2(C)CCN2C(=O)CCC2CCCC2)c1 (stereo not given)	2920 (inactive)
CCOC(=O)CN1CCC(c2ccccc2)CC1	2610 (inactive)
Cc1ccc(C(=O)C[n+]2cc(-c3ccccc3)n3c2CCCCC3)cc1	25100 (active) and 2670 (inactive)
Cc1nc2c(OCC(=O)C(C)(C)C)cccn2c1N(C)Cc1cccs1	2880 (inactive)
C=CCc1cccc2cc(C(=O)NC3CCCC3)c(=O)oc12	2230 (inactive)
COc1ccc(NC(=O)C2Cc3c(-c4ccc5c(c4)OCO5)ccnc3O2)cn1 (stereo not given)	2850 (inactive)
COc1ccc(NC(=O)C2(C)Cc3c(-c4ccc(C(N)=O)cc4)ccnc3O2)cc1 (stereo not given)	3540 (inactive)
CCCc1[nH]nc2c1C(c1ccc(OC(=O)c3ccco3)cc1)C(C#N)=C(N)O2 (stereo not given)	17200 (active)
CCCCC[C@@H]1C=C(C(=O)OCC)[C@H](c2ccccc2)N1S(=O)(=O)c1ccc(C)cc1	6420 (inactive)
COc1ccc(/C=N/n2nnnc2N)cc1OC	4170 (inactive)
O=C(NCc1cccnc1)c1cc(C2CCCCN2C(=O)CCc2ccccc2)on1 (stereo not given)	3910 (inactive)

SMILES	fluorescence intensity
O=[N+]([O-])c1ccccc1/C=N/n1c(COc2ccccc2)n[nH]c1=S	22400 (active)
COc1ccc2c(c1)CCc1c(C(=O)N3CCCC3)noc1-2	21100 (active)
O=S1(=O)CC(N2CCN(CCO)CC2)CN1Cc1cn(Cc2ccc(Cl)cc2)nn1 (stereo not given)	5500 (inactive)
OC1CCCN(c2ncnc3c2nnn3Cc2c(F)cccc2Cl)C1 (stereo not given)	4220 (inactive)
C=CCn1c(SCc2ccc(Cl)c(Cl)c2)nnc1C(CO)NC(=O)c1ccc(OC)cc1 (stereo not given)	2760 (inactive)
COc1ccc2c(c1)CCc1c(C(=O)N3CCc4ccccc4C3)noc1-2	21600 (active)
Cc1ccccc1S(=O)(=O)NC(=O)C1(C)CCN1C(=O)Cc1ccc(Cl)cc1Cl (stereo not given)	3450 (inactive)
O=C(NCCc1ccccc1)c1cccc(NC(=O)c2ccccc2)c1	3070 (inactive)
CC(C)C(=O)N1c2ccccc2NC2=C(C(=O)CCC2)C1c1ccc(N(C)C)cc1 (stereo not given)	3590 (inactive)
Cc1ccc(C(=O)O)cc1S(=O)(=O)NCC1CCCO1 (stereo not given)	8490 (inactive)
c1cnn(-c2cc(N3CCOCC3)ncn2)c1	17000 (active)
O=C(NCc1csc(-c2cccs2)n1)C1CC1	3880 (inactive)
Cc1ccc(C)c(S(=O)(=O)N2CCN(c3ncnc4sccc34)CC2)c1	3890 (inactive)
CC1(C(=O)NS(=O)(=O)c2ccc3ccccc3c2)CCN1C(=O)C1(c2ccc(Cl)cc2)CCC1 (stereo not given)	3400 (inactive)
COCCn1c(C)cc(C2=NNC(=Nc3ccc(F)cc3)SC2)c1C	20800 (active)
CC(=O)N(OCc1ccc(OC(C)C)c(Cl)c1)C(C)=O	4420 (inactive)
O=C(NC(=S)Nc1cccc(-c2ccc(CO)o2)c1)c1cccs1	4550 (inactive)
Cc1ccc(S(=O)(=O)N(Cc2cc3ccccc3[nH]c2=O)CC2CCCO2)cc1 (stereo not given)	3240 (inactive)
Cc1cccc(C)c1-n1nnnc1C(CCc1ccccc1)N1CCN(C/C=C/c2ccccc2)CC1 (stereo not given)	5940 (inactive)
O=C(CCCN1C(=O)c2ccccc2C1=O)Oc1ccc(Cl)cc1	2140 (inactive)
Cc1cc(N2CCN(c3ccc(F)cc3)CC2)n2ncnc2n1	3960 (inactive)
COc1ccc(OCCCC(=O)OC(C)C(=O)Nc2ccccc2[N+](=O)[O-])cc1 (stereo not given)	3940 (inactive)
O=S(=O)(NC1CC1)c1ccc2c3c(cccc13)CC2	4730 (inactive)
